Assay in all cases: growth (OD600 after 10 h); higher = more growth (less inhibition)
For experiment [1], the system named is E. coli TESEC Alr+ wild-type control. Particulars: compound 0.1 mM; raw OD600 reference: median of DMSO wells 0.241, cell-free background 0.041. How it is done:
(§1)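 TESEC Mtb Alr E. coli, or the Alr+ wild-type control, in 384-well plates with Prestwick library compounds at 0.1 mM and 1% DMSO, across arabinose induction levels of 1E3 to 1E7 nM. Growth is read as OD600 after 10 h at 37 °C in triplicate biological replicates.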

The subject of experiment [2] is E. coli TESEC Mtb Alr. As to conditions: compound 0.1 mM. How it is done:
as §1

Another experiment concerns E. coli TESEC Mtb Asd. Particulars: compound 0.1 mM. How it is done:
(§2)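 TESEC E. coli strains in which the native enzyme is deleted and replaced by arabinose-inducible Mtb Asd, DapB, CysH or TrpD, each grown in its selective medium. Strains were screened against the Prestwick library at 0.1 mM and 1% DMSO in 384-well format at low and high arabinose induction. Growth is read as OD600 after 10 h in triplicate.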

For the next experiment, the system named is E. coli TESEC Mtb DapB. Particulars: compound 0.1 mM. How it is done: as §2
Experiment [3] deals with E. coli TESEC Alr+ wild-type control. As to conditions: compound 0.1 mM; raw OD600 reference: median of DMSO wells 0.49, cell-free background 0.052. The procedure:
(§3)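 TESEC Mtb Alr E. coli (ΔaraC ΔtolC ΔentC Δalr ΔdadX, arabinose-inducible Mtb Alr) or the Alr+ wild-type control strain, grown in defined M9-fructose medium without D-alanine in 96-well plates with Prestwick library compounds at 0.1 mM and 1% DMSO. Low Alr induction is 0.1 µM arabinose and high induction is 10 mM arabinose.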

The test system of experiment [4] is E. coli TESEC Mtb Alr. As to conditions: compound 0.1 mM. How it is done: as §3
The source holds these as a separate data set.

[5] abbreviates: arabinose 1000 nM, raw OD600 reference: median of DMSO wells 0.294, cell-free background 0.041.
Setting [6] is: arabinose 10000 nM, raw OD600 reference: median of DMSO wells 0.264, cell-free background 0.041.
Setting [7] is: arabinose 100000 nM, raw OD600 reference: median of DMSO wells 0.201, cell-free background 0.041.
The mark [8] stands for this setting: arabinose 1000000 nM, raw OD600 reference: median of DMSO wells 0.193, cell-free background 0.041.
The mark [9] stands for this setting: arabinose 10000000 nM, raw OD600 reference: median of DMSO wells 0.146, cell-free background 0.041.
Setting [10] is: arabinose induction (level): High, raw OD600 reference: median of DMSO wells 0.331, cell-free background 0.041.
The mark [11] stands for this setting: arabinose induction (level): Low, raw OD600 reference: median of DMSO wells 0.417, cell-free background 0.041.
Setting [12] is: arabinose induction (level): High, raw OD600 reference: median of DMSO wells […], cell-free background 0.041.
Where [13] appears, read: arabinose induction (level): Low, raw OD600 reference: median of DMSO wells 0.227, cell-free background 0.041.
The mark [14] stands for this setting: arabinose 100 nM, raw OD600 reference: median of DMSO wells 0.413, cell-free background 0.052.
Where [15] appears, read: arabinose 10000000 nM, raw OD600 reference: median of DMSO wells […], cell-free background 0.052.

Structures are written as SMILES. Structures can show the parent of a compound that is named as a salt. ± gives the standard deviation of the averaged measurements.

In the case of `C/C(=C(\CCOP(=O)(O)O)SC(=O)c1ccccc1)N(C=O)Cc1cnc(C)nc1N` [Benfotiamine], the growth worked out at 0.2481 ± 0.0011 in experiment [1]; 0.317 ± 0.014 with E. coli TESEC Mtb Alr [2] (setting [5]); 0.257 ± 0.0029 in the experiment on E. coli TESEC Mtb Alr [2] (setting [6]); 0.205 ± 0.019 in the experiment on E. coli TESEC Mtb Alr [2] (setting [7]); 0.186 ± 0.006 in the experiment on E. coli TESEC Mtb Alr [2] (setting [8]); 0.141 ± 0.0056 with E. coli TESEC Mtb Alr [2] (setting [9]). For the same compound, the growth with E. coli TESEC Mtb Asd (setting [10]) is 0.352 ± 0.068; in the experiment on E. coli TESEC Mtb Asd (setting [11]), 0.41 ± 0.11; in the experiment on E. coli TESEC Mtb DapB (setting [12]), 0.188 ± 0.0089; with E. coli TESEC Mtb DapB (setting [13]), 0.224 ± 0.032; in experiment [3], 0.502 ± 0.11; in the experiment on E. coli TESEC Mtb Alr [4] (setting [14]), 0.404 ± 0.0067. The same compound registered a growth in the experiment with E. coli TESEC Mtb Alr [4] (setting [15]) of 0.359 ± 0.0094.
Turning to `CN1CCCN=C1/C=C/c1cccc(O)c1` [Oxantel pamoate], the growth was determined as 0.216 ± 0.016 in experiment [1]; 0.303 ± 0.013 with E. coli TESEC Mtb Alr [2] (setting [5]); 0.236 ± 0.0088 with E. coli TESEC Mtb Alr [2] (setting [6]); 0.226 ± 0.039 in the experiment with E. coli TESEC Mtb Alr [2] (setting [7]); 0.141 ± 0.0019 in the experiment with E. coli TESEC Mtb Alr [2] (setting [8]); 0.189 ± 0.0049 in the experiment on E. coli TESEC Mtb Alr [2] (setting [9]). Also, the growth in the experiment on E. coli TESEC Mtb Asd (setting [10]) turned out to be 0.282 ± 0.051; in the experiment on E. coli TESEC Mtb Asd (setting [11]) it was 0.258 ± 0.009; with E. coli TESEC Mtb DapB (setting [12]), 0.1953 ± 0.0019; in the experiment with E. coli TESEC Mtb DapB (setting [13]), 0.218 ± 0.019; in experiment [3] it was 0.496 ± 0.038; with E. coli TESEC Mtb Alr [4] (setting [14]) it was 0.405 ± 0.011. In addition, the growth in the experiment with E. coli TESEC Mtb Alr [4] (setting [15]) worked out at 0.326 ± 0.013.
Consider `CN(C(=O)C(Cl)Cl)c1ccc(OC(=O)c2ccco2)cc1` [Diloxanide furoate], for which the growth turned out to be 0.185 ± 0.0099 in experiment [1]; 0.264 ± 0.018 in the experiment on E. coli TESEC Mtb Alr [2] (setting [5]); 0.256 ± 0.01 in the experiment with E. coli TESEC Mtb Alr [2] (setting [6]); 0.169 ± 0.0067 with E. coli TESEC Mtb Alr [2] (setting [7]); 0.172 ± 0.0079 in the experiment with E. coli TESEC Mtb Alr [2] (setting [8]); 0.167 ± 0.004 with E. coli TESEC Mtb Alr [2] (setting [9]). In addition, the growth with E. coli TESEC Mtb Asd (setting [10]) was determined as 0.366 ± 0.011; in the experiment on E. coli TESEC Mtb Asd (setting [11]), 0.353 ± 0.024; with E. coli TESEC Mtb DapB (setting [12]), 0.2046 ± 0.0011; in the experiment on E. coli TESEC Mtb DapB (setting [13]) it was 0.21 ± 0.02; in experiment [3], 0.609 ± 0.087; in the experiment with E. coli TESEC Mtb Alr [4] (setting [14]), 0.415 ± 0.016. The compound further had a growth with E. coli TESEC Mtb Alr [4] (setting [15]) of 0.374 ± 0.025.
For the compound `Nc1nc(NC2CC2)c2ncn([C@H]3C=C[C@@H](CO)C3)c2n1` [Abacavir Sulfate], the growth is 0.238 ± 0.018 in experiment [1]; 0.295 ± 0.024 in the experiment with E. coli TESEC Mtb Alr [2] (setting [5]); 0.253 ± 0.0039 in the experiment on E. coli TESEC Mtb Alr [2] (setting [6]); 0.182 ± 0.012 in the experiment on E. coli TESEC Mtb Alr [2] (setting [7]); 0.18 ± 0.0053 in the experiment on E. coli TESEC Mtb Alr [2] (setting [8]); 0.133 ± 0.0075 in the experiment with E. coli TESEC Mtb Alr [2] (setting [9]). For the same compound, the growth in the experiment with E. coli TESEC Mtb Asd (setting [10]) was 0.317 ± 0.022; in the experiment with E. coli TESEC Mtb Asd (setting [11]) it was 0.423 ± 0.015; in the experiment with E. coli TESEC Mtb DapB (setting [12]) it was 0.183 ± 0.018; in the experiment on E. coli TESEC Mtb DapB (setting [13]), 0.212 ± 0.038; in experiment [3] it was 0.612 ± 0.095; with E. coli TESEC Mtb Alr [4] (setting [14]) it was 0.408 ± 0.016. Further, in the experiment on E. coli TESEC Mtb Alr [4] (setting [15]), the growth was found to be 0.339 ± 0.0091.
As to `CCc1nn(CCCN2CCN(c3cccc(Cl)c3)CC2)c(=O)n1CCOc1ccccc1` [Nefazodone HCl], the growth turned out to be 0.0424 ± 0.00076 in experiment [1]; 0.0444 ± 0.0031 with E. coli TESEC Mtb Alr [2] (setting [5]); 0.04017 ± 0.00012 in the experiment on E. coli TESEC Mtb Alr [2] (setting [6]); 0.0431 ± 0.00062 in the experiment with E. coli TESEC Mtb Alr [2] (setting [7]); 0.0406 ± 0.00026 in the experiment with E. coli TESEC Mtb Alr [2] (setting [8]); 0.0473 ± 0.0025 in the experiment with E. coli TESEC Mtb Alr [2] (setting [9]). Moreover, the growth in the experiment with E. coli TESEC Mtb Asd (setting [10]) was 0.0498 ± 0.0029; with E. coli TESEC Mtb Asd (setting [11]), 0.0479 ± 0.0011; in the experiment on E. coli TESEC Mtb DapB (setting [12]) it was 0.05113 ± 0.00049; in the experiment with E. coli TESEC Mtb DapB (setting [13]) it was 0.0483 ± 0.00036; in experiment [3], 0.0504 ± 0.00067; in the experiment on E. coli TESEC Mtb Alr [4] (setting [14]), 0.29 ± 0.2. The growth in the experiment on E. coli TESEC Mtb Alr [4] (setting [15]) is 0.0515 ± 0.001.
`Nc1nc(O)c2ncn(CCC(CO)CO)c2n1` [Penciclovir]: the growth turned out to be 0.25 ± 0.0069 in experiment [1]; 0.31 ± 0.013 in the experiment with E. coli TESEC Mtb Alr [2] (setting [5]); 0.262 ± 0.0029 with E. coli TESEC Mtb Alr [2] (setting [6]); 0.24 ± 0.042 in the experiment on E. coli TESEC Mtb Alr [2] (setting [7]); 0.18 ± 0.011 with E. coli TESEC Mtb Alr [2] (setting [8]); 0.1665 ± 0.0015 in the experiment with E. coli TESEC Mtb Alr [2] (setting [9]). The growth with E. coli TESEC Mtb Asd (setting [10]) came to 0.228 ± 0.033; in the experiment on E. coli TESEC Mtb Asd (setting [11]) it was 0.329 ± 0.033; in the experiment on E. coli TESEC Mtb DapB (setting [12]), 0.226 ± 0.013; in the experiment with E. coli TESEC Mtb DapB (setting [13]) it was 0.244 ± 0.02; in experiment [3] it was 0.455 ± 0.03; in the experiment on E. coli TESEC Mtb Alr [4] (setting [14]), 0.411 ± 0.0086. For the same compound, the growth with E. coli TESEC Mtb Alr [4] (setting [15]) worked out at 0.36 ± 0.021.
With `CO[C@H]1/C=C/O[C@@]2(C)Oc3c(C)c(O)c4c(O)c(c(/C=N/N5CCN(C6CCCC6)CC5)c(O)c4c3C2=O)NC(=O)/C(C)=C\C=C\[C@H](C)[C@H](O)[C@@H](C)[C@@H](O)[C@@H](C)[C@H](OC(C)=O)[C@@H]1C` [Rifapentine], the growth in experiment [1] worked out at 0.0433 ± 0.00049; in the experiment on E. coli TESEC Mtb Alr [2] (setting [5]) it was 0.0468 ± 0.0029; in the experiment on E. coli TESEC Mtb Alr [2] (setting [6]), 0.04193 ± 0.00032; in the experiment on E. coli TESEC Mtb Alr [2] (setting [7]) it was 0.042 ± 0.00082; in the experiment with E. coli TESEC Mtb Alr [2] (setting [8]), 0.0431 ± 0.0013; in the experiment with E. coli TESEC Mtb Alr [2] (setting [9]), 0.04243 ± 0.00025. Moreover, the growth in the experiment with E. coli TESEC Mtb Asd (setting [10]) was determined as 0.0584 ± 0.0025; with E. coli TESEC Mtb Asd (setting [11]), 0.0547 ± 0.0039; with E. coli TESEC Mtb DapB (setting [12]), 0.102 ± 0.087; with E. coli TESEC Mtb DapB (setting [13]), 0.0512 ± 0.00082; in experiment [3], 0.05153 ± 0.00031; in the experiment with E. coli TESEC Mtb Alr [4] (setting [14]), 0.0847 ± 0.014. For the same compound, the growth with E. coli TESEC Mtb Alr [4] (setting [15]) was found to be 0.0548 ± 0.0062.

These data come from the supplement of paper PMC9262897, “Low-cost anti-mycobacterial drug discovery using engineered E. coli” (Nature Communications, 2022).
